According to PubChem BioAssay AID651561 (Sanford-Burnham Center for Chemical Genomics, 2012):
This is one part of the list. Activity calls are given as the source filed them. No stated cut-off is given here; in the data, active means IC50 below about 20 µM; inactive means the rest.

Assay: mitochondrial permeability transition pore inhibitors, dose response, biochemical, absorbance, uHTS hits (AID 651561)
Conditions: isolated mitochondria swelling

| SMILES | IC50 |
| --- | --- |
| O=Cc1cn(Cc2ccc(F)cc2Cl)c2ccccc12 | 32.3 µM (inactive) |
| CC(Cc1ccccc1)NCCC(c1ccccc1)c1ccccc1 (stereo not drawn) | 4.21 µM (active) |
| COc1ccc(C2NCc3ccc4c(c3-n3cccc32)OCO4)cc1OC (stereo not drawn) | 26.9 µM (inactive) |
